Activity calls are given as the source filed them.
Legend:
[1] = tested on: Plasmodium falciparum Sir2 (PF13_0152, Sir2A); test: Plasmodium falciparum Sir2A binding compounds – biochemical, small-molecule microarray, 635 nm fluorescence, primary screen (AID 1098); conditions: fluorescence 635 nm, higher = more signal;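 note: score merges spot fluorescence intensity with its signal-to-noise ratio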
[2] = probe aDKK1 binding to arrayed compounds – biochemical, biotinylated probe, 635/667 nm fluorescence, primary screen (AID 1099); conditions: small-molecule microarray, higher = more signal;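 note: score merges 667nm spot fluorescence with signal to noise across triplicate slides; reference of the scale not given here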
[3] = probe aCHRDL2 binding to arrayed compounds – biochemical, biotinylated probe, 635/667 nm fluorescence, primary screen (AID 1100); conditions: small-molecule microarray, higher = more signal
[4] = change in splice reporter luminescence, either direction, cell-based, HEK293, spliceosome inhibition project, primary screen (AID 1101); conditions: HEK293 splicing luciferase reporter, 24 h, higher = more signal, called active from +8 up or from −8 down;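 note: HEK293 cells carrying a splicing-competent luciferase reporter gene; test concentration not given here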
[5] = biological target: Fibroblast growth factor 10 (Homo sapiens) (UniProt O15520); test: compounds binding fibroblast growth factor 10 – biochemical, small-molecule microarray, 635 nm fluorescence, primary screen (AID 1102); conditions: FGF10 binding, fluorescence 635 nm, higher = more signal
[6] = tested on: glycogen synthase kinase-3 (GSK3A per assay name; protocol says GSK3B); test: compounds binding glycogen synthase kinase-3 – biochemical, small-molecule microarray, 635 nm fluorescence, GSK3A, primary screen (AID 1103); conditions: fluorescence 635 nm, higher = more signal; note: the record names both GSK3A and GSK3B
[7] = biological target: Epidermal growth factor receptor (Homo sapiens) (UniProt P00533); test: compounds binding epidermal growth factor receptor – biochemical, small-molecule microarray, 635 nm fluorescence, primary screen (AID 1104); conditions: EGFR binding, higher = more signal;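 note: score merges 667 nm emission intensity with spot signal to noise over triplicate slides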
[8] = biological target: Follistatin-related protein 3 (Homo sapiens) (UniProt O95633); test: compounds binding follistatin-related protein 3 – biochemical, small-molecule microarray, 635 nm fluorescence, primary screen (AID 1105); conditions: FSTL3 binding, higher = more signal;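 note: score merges emission near 667 nm and signal to noise per printed spot across three slides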
[9] = biological target: Dickkopf-related protein 1 (Homo sapiens) (UniProt O94907); test: small molecules binding DKK1 protein – biochemical, small-molecule microarray, 635 nm fluorescence scan, primary screen (AID 1106); conditions: higher = more signal;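 note: score merges emission near 667 nm with signal to noise over three replicate slides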
[10] = tested on: Inhibin beta A chain (activin A); test: small molecules binding activin A – biochemical, small-molecule microarray, 635 nm fluorescence scan, primary screen (AID 1107); conditions: INHBA, higher = more signal;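 note: mouse activin A protein probed at 4.33 µg/mL on printed slides; score merges bound-protein fluorescence near 667 nm with spot signal-to-noise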

Sequence of Dickkopf-related protein 1 (Homo sapiens) (O94907 whole entry, looked up): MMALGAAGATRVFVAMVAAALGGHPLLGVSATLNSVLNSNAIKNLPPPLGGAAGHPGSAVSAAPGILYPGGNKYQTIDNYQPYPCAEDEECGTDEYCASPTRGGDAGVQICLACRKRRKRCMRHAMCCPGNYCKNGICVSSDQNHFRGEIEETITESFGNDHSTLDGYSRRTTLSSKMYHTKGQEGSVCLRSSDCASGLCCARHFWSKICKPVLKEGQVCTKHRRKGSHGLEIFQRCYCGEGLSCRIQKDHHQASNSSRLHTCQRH
Sequence of Epidermal growth factor receptor (Homo sapiens) (P00533 whole entry, looked up): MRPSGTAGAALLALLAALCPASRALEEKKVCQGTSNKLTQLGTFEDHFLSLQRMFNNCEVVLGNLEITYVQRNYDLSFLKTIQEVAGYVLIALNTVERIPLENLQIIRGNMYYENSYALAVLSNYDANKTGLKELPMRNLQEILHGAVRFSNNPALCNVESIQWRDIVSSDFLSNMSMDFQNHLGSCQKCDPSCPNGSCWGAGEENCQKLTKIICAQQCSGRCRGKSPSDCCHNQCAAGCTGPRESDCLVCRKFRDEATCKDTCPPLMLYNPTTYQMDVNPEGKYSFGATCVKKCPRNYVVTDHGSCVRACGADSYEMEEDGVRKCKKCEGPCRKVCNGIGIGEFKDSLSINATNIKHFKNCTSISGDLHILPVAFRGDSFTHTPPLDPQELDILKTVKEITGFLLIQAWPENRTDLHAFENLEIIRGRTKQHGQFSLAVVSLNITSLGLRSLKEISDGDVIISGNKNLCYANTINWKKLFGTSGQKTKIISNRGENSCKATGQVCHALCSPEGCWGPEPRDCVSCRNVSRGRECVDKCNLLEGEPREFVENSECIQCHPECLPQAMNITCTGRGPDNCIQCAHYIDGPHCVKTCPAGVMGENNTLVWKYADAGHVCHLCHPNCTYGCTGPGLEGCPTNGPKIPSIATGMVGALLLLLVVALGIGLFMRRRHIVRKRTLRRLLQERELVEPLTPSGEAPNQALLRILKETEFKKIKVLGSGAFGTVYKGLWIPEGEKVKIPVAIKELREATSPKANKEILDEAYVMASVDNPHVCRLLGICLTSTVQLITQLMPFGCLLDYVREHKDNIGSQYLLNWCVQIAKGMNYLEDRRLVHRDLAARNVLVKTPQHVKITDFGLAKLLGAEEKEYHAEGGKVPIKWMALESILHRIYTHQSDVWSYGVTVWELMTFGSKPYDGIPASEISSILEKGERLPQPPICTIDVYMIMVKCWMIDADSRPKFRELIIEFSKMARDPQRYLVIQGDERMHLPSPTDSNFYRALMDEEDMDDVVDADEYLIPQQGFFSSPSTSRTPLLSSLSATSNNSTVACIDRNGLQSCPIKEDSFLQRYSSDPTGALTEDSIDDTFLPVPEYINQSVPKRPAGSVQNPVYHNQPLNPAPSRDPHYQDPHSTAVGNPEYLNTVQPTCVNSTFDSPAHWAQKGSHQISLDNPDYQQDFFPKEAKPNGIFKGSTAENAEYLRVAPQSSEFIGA
Sequence of Follistatin-related protein 3 (Homo sapiens) (O95633 whole entry, looked up): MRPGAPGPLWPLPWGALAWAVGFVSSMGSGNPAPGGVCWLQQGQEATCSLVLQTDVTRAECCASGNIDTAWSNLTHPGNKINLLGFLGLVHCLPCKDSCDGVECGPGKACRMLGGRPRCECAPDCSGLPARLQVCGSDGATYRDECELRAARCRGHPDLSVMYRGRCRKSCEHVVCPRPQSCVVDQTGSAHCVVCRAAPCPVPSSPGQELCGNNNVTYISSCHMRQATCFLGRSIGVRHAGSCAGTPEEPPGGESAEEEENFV
Sequence of Fibroblast growth factor 10 (Homo sapiens) (O15520 whole entry, looked up): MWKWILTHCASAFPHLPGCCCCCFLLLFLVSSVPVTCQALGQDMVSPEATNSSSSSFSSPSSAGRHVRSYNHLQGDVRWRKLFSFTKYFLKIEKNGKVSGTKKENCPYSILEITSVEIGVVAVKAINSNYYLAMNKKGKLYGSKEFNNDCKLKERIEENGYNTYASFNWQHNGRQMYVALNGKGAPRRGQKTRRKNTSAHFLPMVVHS

## Cc1ccc(S[C@]2(C(=O)NCC(C)C)CC(=O)N(Cc3cc(C(F)(F)F)cc(C(F)(F)F)c3)[C@@H]2c2ccc(CO)cc2)cc1
[1]
  composite z-score: 0.889
[2]
  composite z-score: 0.209
[3]
  composite z-score: 0.736
[4]
  z-score: 0.585 (inactive)
[5]
  composite z-score: -0.417
[6]
  composite z-score: -0.725
[7]
  composite z-score: -1.25
[8]
  composite z-score: -0.634
[9]
  composite z-score: -0.326
[10]
  composite z-score: 0.96

## CS(=O)(=O)CCOC(=O)C1=CC(CCCO)=CC(c2ccc(CN3CCCC3)cc2)N(Cc2cccc(OC(F)(F)F)c2)C=C1C(=O)OCCS(C)(=O)=O (stereo not given)
[1]
  composite z-score: 1.02
[2]
  composite z-score: 0.275
[3]
  composite z-score: 0.367
[4]
  z-score: 0.0999 (inactive)
[5]
  composite z-score: 1.19
[6]
  composite z-score: 0.997
[7]
  composite z-score: 0.582
[8]
  composite z-score: 0.945
[9]
  composite z-score: 0.468
[10]
  composite z-score: 1.32

## C[N+](C)(C)CCCCCCNC(=O)[C@H]1C[C@H]2C(=O)N[C@@H](Cc3ccccc3)C(=O)N2[C@H]1c1cccc(OCCO)c1
[1]
  composite z-score: 1.65
[2]
  composite z-score: -0.0429
[3]
  composite z-score: 0.0593
[4]
  z-score: 0.264 (inactive)
[5]
  composite z-score: 0.985
[6]
  composite z-score: 1.23
[7]
  composite z-score: 0.227
[8]
  composite z-score: 1.09
[9]
  composite z-score: 0.707
[10]
  composite z-score: 0.279

## CN1CCC(CCCO)=CC1c1cccs1 (stereo not given)
[1]
  composite z-score: 0.238
[2]
  composite z-score: -0.391
[3]
  composite z-score: -0.141
[4]
  z-score: 0.697 (inactive)
[5]
  composite z-score: -0.095
[6]
  composite z-score: 0.0706
[7]
  composite z-score: -0.185
[8]
  composite z-score: -0.61
[9]
  composite z-score: 0.208
[10]
  composite z-score: 0.233

## C=CC[C@]12N=C(c3ccc(OCCCO)cc3)O[C@H]1c1ccccc1N(CCS(=O)(=O)c1ccccc1)C2=O
[1]
  composite z-score: 1.43
[2]
  composite z-score: 0.419
[3]
  composite z-score: 0.777
[4]
  z-score: -2.04 (inactive)
[5]
  composite z-score: 0.374
[6]
  composite z-score: 1.3
[7]
  composite z-score: 0.595
[8]
  composite z-score: 1.11
[9]
  composite z-score: 0.694
[10]
  composite z-score: 1.26

## COC(=O)[C@@]1(Cc2ccc(OC)cc2)[C@H]2c3cc(C(=O)N4CCCC4)n(CCCNc4ncc(C(F)(F)F)cc4Cl)c3C[C@H]2CN1C(=O)c1ccccc1
[1]
  composite z-score: 0.596
[2]
  composite z-score: 1.63
[3]
  composite z-score: 0.941
[4]
  z-score: -2.98 (inactive)
[5]
  composite z-score: 0.595
[6]
  composite z-score: 0.673
[7]
  composite z-score: 0.659
[8]
  composite z-score: 0.95
[9]
  composite z-score: 0.244
[10]
  composite z-score: 1.11

## O=c1cccc(-c2ccccc2Cl)o1
[1]
  composite z-score: -0.462
[2]
  composite z-score: -0.0639
[3]
  composite z-score: -0.456
[4]
  z-score: 0.477 (inactive)
[5]
  composite z-score: 0.425
[6]
  composite z-score: 0.0083
[7]
  composite z-score: 0.0031
[8]
  composite z-score: -0.0893
[9]
  composite z-score: 0.157
[10]
  composite z-score: 0.747

— PubChem BioAssay
